The full list was thinned out, with hits kept by preference.
Caspase-7 inhib: caspase-7 (human) inhibition, allosteric or competitive | Potency, µM (titrated, usually from 57.5 µM), for the others: top-dose activity change, negative = inhibition, actives largely listed as inhibitors | hit rate 0.02% among 75,000 | recombinant caspase-7, Ac-DEVD-AFC fluorescence rate | P55210; active = well fitted inhibition curve with a large enough effect in the main read-out, with a control signal flat, not every such curve was filed as active; inconclusive = small, poorly fitted or top-dose-only effect, or a change in a side signal; note: % of control where 0% means no effect
ALOX15 inhib: 15-hLO (ALOX15) enzyme inhibition. P16050. purified 15hLO-1, xylenol orange hydroperoxide absorbance. Potency, µM (top dose mostly 57.1 µM), inactives show top-dose activity change, negative = inhibition, most hits filed as inhibitors. hit rate 1.4% among 74,000. AID 887; note: % is set by controls: 0 for no effect and ±100 for the full control effect; nearly all actives have a fitted effect of over 55% in size
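Purified human 15hLO-1 (40 nM) in 25 mM Hepes pH 7.5, 0.01% Triton X-100, preincubated 15 min RT with compound, then 50 uM arachidonic acid for 6 min. Hydroperoxide read by ferrous/xylenol orange, 30 min; 573/405 nm absorbance ratio gave progress.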
USP2a inhib: blocks human ubiquitin-specific protease USP2a; Potency, µM (top dose mostly 38.3 µM), for the others: at the top dose activity change, negative = inhibition, hits mostly inhibitors; hit rate 0.1% among 60,000; USP2a enzymatic assay, qHTS inhibition; note: nearly all actives have a fitted effect of over 60% in size
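Coupled readout: USP2-cleaved Ub-PLA2 (20nM final) turns over NBD C6-HPC (20uM final), Ex 460nm/Em 535nm after 2.5 h, time-zero read flagging artifacts. Enzyme (20nM final, pH 8.0 Tris) given 30 min RT with compound first; NEM defines full inhibition.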
UbGFP stabilizer: ubiquitin-GFP accumulation via proteasome inhibition. AID 526. Potency, µM (highest dose often 45.9 µM), for inactives: at the highest dose activation (GFP accumulation), most hits filed as activators. 67,000 tested, under 10 active. Ubiquitin-GFP reporter cells, proteasome inhibition, GFP fluorescence; response scale: untreated = 0%, 10 µM MG-132 = 100%; active = well fitted activation curve with a large enough effect, not every such curve was filed as active; inconclusive = small, poorly fitted or top-dose-only effect, or another doubt; inactive = no such curve, though single readings can be large or run the other way
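U2OS cells expressing ubiquitin(G76V)-GFP, seeded overnight in 0.5% FBS medium, then treated 4 hr at 37 C across 46 uM to 2.9 nM. GFP-positive cells counted by laser cytometry (488 ex/515 em); %activity scaled between basal and 10 uM MG-132.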
15-hLO-2 inh: inhibitors of human 15-lipoxygenase 2 (ALOX15B). Potency, µM (highest dose often 57.1 µM), inactives show at the highest dose activity change, negative = inhibition, most hits filed as inhibitors. O15296. hit rate 0.56% among 110,000. purified 15hLO-2, xylenol orange hydroperoxide absorbance; note: % is set by controls: 0 for no effect and ±100 for the full control effect; nearly all actives have a fitted effect of over 60% in size
Target sequence (O15296 whole entry, looked up): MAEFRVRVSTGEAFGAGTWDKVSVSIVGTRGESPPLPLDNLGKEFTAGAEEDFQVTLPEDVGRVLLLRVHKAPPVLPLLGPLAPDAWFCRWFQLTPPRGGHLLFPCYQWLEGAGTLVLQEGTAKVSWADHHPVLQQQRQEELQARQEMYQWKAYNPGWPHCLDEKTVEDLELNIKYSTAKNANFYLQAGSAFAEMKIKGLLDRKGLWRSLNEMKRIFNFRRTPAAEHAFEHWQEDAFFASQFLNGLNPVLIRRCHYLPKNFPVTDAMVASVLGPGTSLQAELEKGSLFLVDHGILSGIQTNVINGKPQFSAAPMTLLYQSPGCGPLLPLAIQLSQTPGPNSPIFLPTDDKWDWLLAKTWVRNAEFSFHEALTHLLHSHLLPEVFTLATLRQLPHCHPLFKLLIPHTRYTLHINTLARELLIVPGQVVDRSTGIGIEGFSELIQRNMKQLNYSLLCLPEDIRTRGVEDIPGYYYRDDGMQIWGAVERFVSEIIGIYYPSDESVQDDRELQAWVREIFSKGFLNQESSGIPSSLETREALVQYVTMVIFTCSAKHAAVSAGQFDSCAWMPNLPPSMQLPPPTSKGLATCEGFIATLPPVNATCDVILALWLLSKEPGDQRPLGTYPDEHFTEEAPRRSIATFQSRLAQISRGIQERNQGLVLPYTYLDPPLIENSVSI
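Purified human 15hLO-2 (50 nM) preincubated 15 min with compound, then 45 uM arachidonic acid for 90 min at RT in 25 mM Hepes pH 7.5, 0.01% Triton X-100. Hydroperoxide detected by Fe-xylenol orange; 573/405 nm absorbance ratio.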
Casp1 inh: caspase-1 (human) inhibition, allosteric or competitive; P29466; Potency, µM (series often up to 57.5 µM), inactives show at the top dose activity change, negative = inhibition, hits mostly inhibitors; hit rate 0.03% among 75,000; Caspase-1 enzyme, Ac-WEHD-AFC fluorogenic rate;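 note: plate controls were vehicle for no effect and no substrate for full effect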
Starred values were filed as active, the others as inactive; ? = inconclusive; . = no result shown; [ ] = another dose, or the depositor's remark. Unless noted, calls come from the whole dose curve; as a rule, active = well fitted curve in the direction sought with a large enough effect; inconclusive = small, poorly fitted or top-dose-only effect, or another doubt; inactive = no such curve, though single readings can be large; an effect the other way counts as inactive or inconclusive. Potency is the fitted concentration of half-maximal effect.

SMILES	Caspase-7 inhib	ALOX15 inhib	USP2a inhib	UbGFP stabilizer	15-hLO-2 inh	Casp1 inh
CCCCCCCC/C=C\CCCCCCCC(=O)N(CCO)CCO	-17%	1.3µM*	.	.	2%	-13%
COc1ccc(C(=O)N2CCC3(CCCN(c4ccc(-c5ccccc5)cc4)C3)CC2)cc1	-4%	-6%	104%	-4%	3%	-5%
CCOC(=O)CSC1=C(C#N)C(c2ccccc2)C(C(C)=O)=C(C)N1 (configuration not stated)	-3%	-19%	1%	1%	-13%	-6%
COc1ccc(-c2n[nH]c(C)c2-c2ccc(Cl)cc2)c(O)c1	.	.	.	.	-1%	.
COc1cc(/C=N/n2c(C)nnc2C)cc(OC)c1OC	.	.	.	.	3%	.
Cc1ccc(CSC2=Nc3ccccc3C3=NC(CCC(=O)NCc4ccco4)C(=O)N23)cc1 (configuration not stated)	-7%	?	44%	-1%	-27%	-6%
CCOc1ccccc1CNC(=O)c1cc2occc2n1C	-1%	20µM*	.	6%	-25%	-1%
Cc1[nH]c2ccccc2c1SCCNC(=O)c1ccc(Br)o1	-2%	-17%	5%	0%	.	-1%
O=C(O)/C(Cc1ccc([N+](=O)[O-])cc1)=N/O	0%[11.5 µM]	5%[11.4 µM]	.	-1%[9.17 µM]	-6%[11.4 µM]	-3%[11.5 µM]
O=C1CCCC2=C1C(c1ccc(Br)cc1)c1c([nH]c(=S)[nH]c1=O)N2 (configuration not stated)	-2%	25µM*	9%	-7%	32µM*	-4%
CC1CCCC2(C1)NC(=S)c1c(sc3c1CCCC3)N2 (configuration not stated)	.	.	.	.	13µM*	.
CCc1ccc(C2C(C#N)=C(N)SC(N)=C2C#N)s1	?	10µM*	12%	-4%	?	?
CC(=O)[C@H](CC(C)C)NC(=O)[C@@H](CC(C)C)NC(=O)[C@H](CC(C)C)NC(=O)OCc1ccccc1	-4%	-8%[25.6 µM]	.	0.79µM*	-9%	-2%
CC1CCCCN1Cc1nc2c(c(=O)n(C)c(=O)n2C)n1Cc1c(F)cccc1Cl (configuration not stated)	?	25µM*	.	-11%	.	.
COc1ccccc1CNc1nc(-c2cccnc2)nc2ccccc12	0%	25µM*	?	-2%	21%	-1%
CC(C)c1ccc(O)c(N)c1	.	.	.	.	5µM*	.
CSC1=C(C#N)C2(CCCC2)C(C#N)=C(N)N1	1%	?	7%	0%	-5%	2%
c1cncc(-c2cncnc2NC2CCNCC2)c1	-1%	32µM*	60%	4%	4%	2%
C/C=C1\C(=O)C[C@H]2[C@@H]3CCC4=CC(=O)CC[C@]4(C)[C@H]3CC[C@]12C	-3%	-9%	.	.	-10%	1%
Cc1ccc(C(=O)CCNc2cccc(Br)c2)o1	0%	13µM*	-7%	-3%	-3%	-2%
NC=O	-2%	-6%	.	.	-4%	-3%
Cc1ccccc1C	2%	3%	.	.	-8%	1%
CC(=O)C(Sc1nn(C)c(=S)s1)C(=O)Nc1ccccc1 (configuration not stated)	0%	7.9µM*	-2%	-3%	?	1%
Cc1cc(=O)cc2oc3cc(N)c(-c4c(C)cc(O)cc4O)c(C)c3nc1-2	-30%	?	.	.	?	-13%
O=C(O)c1ccc(Cl)c2c1C1C=CCC1C(c1ccccn1)N2 (configuration not stated)	?	16µM*	.	0%	7%	?
SMILES	Caspase-7 inhib	ALOX15 inhib	USP2a inhib	UbGFP stabilizer	15-hLO-2 inh	Casp1 inh
N#C[C@@H](Cc1ccc(O)c(O)c1)C(=O)N1CCc2ccccc21	0%	0.63µM*	0%	-6%	?	2%
CCOc1cc(/C=C2\C(=O)N(c3ccc(C(N)=O)cc3)N=C2C)ccc1OC(=O)c1cccs1	.	.	.	.	5µM*	.
CC(=O)C1=C(C)NC(SCC(=O)c2ccccc2)=C(C#N)C1CC(C)C (configuration not stated)	-5%	4µM*	12%	5%	?	-4%
Cc1ccc(N=Cc2cccc(O)c2O)c(C)c1	-12%	6.3µM*	.	.	?	-6%
C=C1c2cccc(O)c2C(O)=C2C(=O)[C@@]3(O)C(O)=C(C(N)=O)C(=O)[C@@H](N(C)C)[C@@H]3[C@@H](O)[C@H]12	-23%[25.7 µM]	-10%[25.6 µM]	62%[17.1 µM]	-2%[20.5 µM]	5%[25.6 µM]	-10%[25.7 µM]
CCc1cc(C(C)=O)c(O)cc1OCCCCCC(C)(C)c1nn[nH]n1	-8%	20µM*	.	.	4%	-4%
O=C1NC(c2cccs2)Nc2sc3c(c21)CCCC3 (configuration not stated)	0%	25µM*	20%	3%	-24%	2%
CCOC(=O)Cc1csc(-n2sc3ccccc3c2=O)n1	0%	0.2µM*	2%	-1%	1.3µM*	-4%
CCOC(=O)c1c2c(c(=S)n(-c3ccccc3)c1N)CCC2	.	.	.	.	-15%	.
Cn1c(=O)c2c(nc(CN3CCN(Cc4ccccc4)CC3)n2Cc2ccc(Cl)cc2)n(C)c1=O	.	.	.	.	7%	.
C/C=C/OC(=O)NC(c1ccccc1)[C@]1(C(C)=O)CCCC1=O (some centres not stated)	1%[11.5 µM]	-4%[11.4 µM]	.	.	.	2%[11.5 µM]
